Only some compounds are listed: those with a hit (about 2.4% of all), similar ones and a draw of the others.
POLB inh: DNA polymerase beta (human) inhibition | actives 1.3% (n = 340,000) | P06746 | Pol beta primer extension/strand displacement, fluorescence kinetic | AID 485314 | Potency, µM (top dose mostly 114 µM), for the others: top-dose activity change, negative = inhibition, most hits filed as inhibitors; note: % is set by controls: 0 for no effect and ±100 for the full control effect
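Pol beta (10 nM) was preincubated with compound for 15 min at room temperature. The reaction was then started with 50 nM substrate and read immediately and after a further 10 min at room temperature.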
Pol kappa inh: inhibitors of human DNA polymerase kappa. Q9UBT6. purified Pol kappa, fluorescent DNA synthesis assay, 10 min. Potency, µM (top dose mostly 107 µM), inactives show at the highest dose activity, negative = inhibition, hits mostly inhibitors. actives 0.53% (n = 400,000). AID 588579; note: % is set by controls: 0 for no effect and ±100 for the full control effect
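Here, compound and 10 nM enzyme are combined for 15 min at room temperature; adding 50 nM substrate (final) starts DNA synthesis, tracked by fluorescence at 0 and 10 min against buffer-only wells.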
WRN inhibitor: inhibitors of human WRN helicase; Potency, µM (highest dose often 114 µM), for the others: at the highest dose activity change, negative = inhibition, actives largely listed as inhibitors; actives 0.46% (n = 360,000); WRN helicase unwinding, fluorescent forked duplex, kinetic; note: % is set by controls: 0 for no effect and ±100 for the full control effect; nearly all actives have a fitted effect of over 55% in size
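Kinetic red-fluorescence monitoring (525/598 nm) tracks WRN helicase activity after 100 nM fluorophore-quencher forked duplex and 2 mM ATP are added to 20 nM enzyme pretreated 15 min at room temperature with compound.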
POLH inh: DNA polymerase eta (human) inhibition; AID 588591; recombinant Pol eta, fluorescent DNA replication assay; actives 1.2% (n = 390,000); Q9Y253; Potency, µM (series often up to 114 µM), inactives show at the highest dose activity change, negative = inhibition, hits mostly inhibitors; note: % is set by controls: 0 for no effect and ±100 for the full control effect
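Pol eta at 10 nM preincubated with compounds 15 min at room temperature; reaction started with fluorescent substrate (50 nM final) and read kinetically at 0 and 10 min.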
FEN1 inh: blocks human flap endonuclease 1; P39748; Recombinant FEN1 flap cleavage, fluorescence, 15 min; Potency, µM (series often up to 114 µM), for the others: top-dose activity change, negative = inhibition, hits mostly inhibitors; actives 0.35% (n = 390,000); note: % is set by controls: 0 for no effect and ±100 for the full control effect; nearly all actives have a fitted effect of over 65% in size
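Nuclease activity of 10 nM FEN1 was measured after 15 min of room-temperature exposure to titrated compounds, by adding 50 nM flap substrate and reading plates at 0 and 15 min.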
POLI inh: DNA polymerase iota (human) inhibition | Q9UNA4 | Pol iota fluorescent replication assay, 10 min | Potency, µM (highest dose often 115 µM), for the others: at the top dose activity, negative = inhibition, hits mostly inhibitors | actives 1% (n = 390,000)
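Fluorescent replication assay read twice, at 0 min and 10 min after adding 50 nM (final) substrate. Enzyme (10 nM) and compounds were first incubated 15 min at room temperature; enzyme-free buffer wells were negative controls.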
Starred values were filed as active, the others as inactive; ? = inconclusive; nt = not tested or not shown; [ ] = another dose, or the depositor's remark. Calls come from the whole dose curve; as a rule, active = well fitted curve in the direction sought with a large enough effect; inconclusive = small, poorly fitted or top-dose-only effect, or another doubt; inactive = no such curve, though single readings can be large; an effect the other way counts as inactive or inconclusive. Potency is the fitted concentration of half-maximal effect.

SMILES | POLB inh | Pol kappa inh | WRN inhibitor | POLH inh | FEN1 inh | POLI inh
CC1Oc2cc3c(-c4c(O)cc(O)c5c(O)c6c(cc45)OC(C)C(C)C6=O)c(O)cc(O)c3c(O)c2C(=O)C1C (stereo not given) | 35µM* | 35µM* | 63µM* | 7.1µM* | 14µM* | 4µM*
c1ccc(CN2CCC3(CCNCC3)CC2)cc1 | nt | -21%[60.1 µM] | nt | nt | nt | nt
Oc1c(Br)c(Br)c(Br)c(Br)c1Br | nt | ? | -29% | ? | 50µM* | ?
Cc1ccc(N2C(=O)NC(=O)/C(=C\C=C\c3ccco3)C2=O)cc1 | ? | -100% | ? | 50µM* | ? | 18µM*
CC1[C@H]2Cc3ccc(O)cc3[C@]1(C)CCN2C (stereo not given in full) | nt | 0% | 0% | -2% | 3% | -5%
O=C1NC(=S)NC(=O)C1=Cc1ccc(OCC(=O)N2CCCC2)cc1 | 50µM* | -34% | -7% | ? | -16% | ?
COc1ccc2c(c[n+](C)c3c4cc5c(cc4ccc23)OCO5)c1OC | 28µM* | -7%[60.1 µM] | nt | ? | ? | ?
O=C(c1ccc(CS(=O)(=O)c2ccccc2)o1)N1CCC2(CC1)OCCO2 | ? | -36% | -6%[11.6 µM] | 89µM* | 6% | ?
O=C1NC(=O)N(Cc2ccco2)C(=O)/C1=C/c1ccc(-c2cccc([N+](=O)[O-])c2)o1 | 18µM* | 22µM* | 22µM* | 8.9µM* | ? | 7.9µM*
CCC(CO)NC(=O)[C@@H]1C=C2c3cccc4[nH]cc(c34)C[C@H]2N(C)C1 (stereo not given in full) | -8%[57.1 µM] | nt | nt | ? | nt | 32µM*
NC(N)=NCCCCCCCCCCN=C(N)N | nt | -7%[19.4 µM] | nt | nt | nt | nt
CC1OC(O[C@H]2C[C@@H](O)[C@]3(CO)[C@H]4[C@H](O)C[C@]5(C)[C@@H](C6=CC(=O)OC6)CC[C@]5(O)[C@@H]4CC[C@]3(O)C2)C(O)C(O)C1O (stereo not given in full) | nt | 9% | nt | nt | 6% | 3%
O=C1NC(=O)C(Sc2ccccc2[N+](=O)[O-])C(=O)N1 | -20% | -13% | ? | -21% | 0% | 10µM*
CCOc1ccc(CN(CCc2ccc3c(c2)OCO3)Cc2cc(OC)ccc2O)cc1 | ? | -1% | nt | -26% | -11% | 14%
Cc1ccccc1-n1nc(C)c2c1NC(=O)CSC2c1ccccc1C(F)(F)F (stereo not given) | -9% | -1% | nt | nt | 15% | 11%
COc1ccccc1N1C(=O)NC(=O)/C(=C/c2ccc3c(c2)Cc2ccccc2-3)C1=O | 1% | -3% | -20%[11.6 µM] | -20% | 79µM* | ?
O=C1NC(=O)C(=Cc2ccc(N3CCN(C(=O)c4ccccc4)CC3)c([N+](=O)[O-])c2)C(=O)N1 | -10% | -15% | ? | 9% | -24% | 34%
Cc1ccc(CC2C(=O)N(C)C(=O)N(C)C2=O)s1 | -6% | -10% | 1% | 3% | -2% | ?
Cc1cc(/C=C2/C(=O)NC(=O)N(c3ccc(Br)cc3)C2=O)c(C)n1C | -29% | -12% | -10% | -11% | 2% | -18%[58.9 µM]
Cc1cccc(N2C(=O)NC(=O)/C(=C/c3ccc([N+](=O)[O-])o3)C2=O)c1 | 5.6µM* | 8.9µM* | 28µM* | 2.5µM* | 20µM* | 3.2µM*
Cn1cc(/C=C2\C(=O)NC(=O)N(c3ccccc3)C2=O)c2ccccc21 | -7% | -19% | -12%[11.6 µM] | 25µM* | -2% | ?
